# BAZ2B block: qHTS Assay for Inhibitors of BAZ2B; AlphaScreen BAZ2B-H3K14Ac peptide displacement; Potency, µM (doses to about 114 µM), for the others: top-dose activity change, negative = inhibition, hits mostly inhibitors; hit rate 4.4% among 360,000; further: on the % scale 0 is the no-effect control and ±100 the full control effect; nearly all actives have a fitted effect of over 60% in size
#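 In this displacement format the biotinylated H3(5-23) peptide acetylated at Lys14 serves as ligand at 50 nM, with BAZ2B at 50 nM in PBS pH 7.4 containing 0.01% Tween-20. Donor and acceptor beads are 10 ug/mL final.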
# HP1b chromo inh: HTS for Inhibitors of HP1-beta Chromodomain Interactions with Methylated Histone Tails; Potency, µM (top dose mostly 114 µM), for the others: at the highest dose activity change, negative = inhibition, actives largely listed as inhibitors; AID 540317, 2011; hit rate 0.56% among 390,000; AlphaScreen HP1-beta / biotin-H3K9me3 peptide binding; Chromobox protein homolog 1 (Homo sapiens), P83916; further: nearly all actives have a fitted effect of over 70% in size
#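 Compound inhibition of the preformed complex between 50 nM HP1-beta and 50 nM biotinylated H3K9me3 peptide was read by AlphaScreen. Buffer was PBS pH 7.4 with 0.01% Tween-20. Incubations ran 30 min at room temperature, with 10 ug/mL donor/acceptor beads.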
# GLS inh: qHTS for Inhibitors of Glutaminase (GLS); Glutaminase kidney isoform, mitochondrial (Homo sapiens), O94925; GLS enzymatic activity, qHTS titration; Potency, µM (titrated, usually from 45.5 µM), without a hit: at the highest dose activity change, negative = inhibition, hits mostly inhibitors; hit rate 0.21% among 410,000; AID 624170, 2012; further: on the % scale 0 is the no-effect control and ±100 the full control effect
#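 Read-out is an Amplex red fluorescence increase coupled through glutamate oxidase and HRP, measured before and after 30 min room-temperature incubation. hKGA is in 45 mM KH2PO4 (pH 8.2) with 0.02% Tween-20; glutamine added as 1mM solution.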
# JMJD2A Tudor inh: qHTS Assay for Inhibitors of JMJD2A-Tudor Domain | Lysine-specific demethylase 4A (Homo sapiens), O75164 | AlphaScreen JMJD2A-Tudor / H3K4me3 peptide binding | Potency, µM (doses to about 114 µM), without a hit: at the top dose activity change, negative = inhibition, usual class: inhibitors | hit rate 4.4% among 390,000 | AID 504339, 2011; further: on the % scale 0 is the no-effect control and ±100 the full control effect; nearly all actives have a fitted effect of over 50% in size
# G9a inh: qHTS Assay for Inhibitors of Histone Lysine Methyltransferase G9a; Histone-lysine N-methyltransferase EHMT2 (Homo sapiens), Q96KQ7; hit rate 8.8% among 350,000; AID 504332, 2011; Potency, µM (titrated, usually from 102 µM), for the others: at the top dose activity, negative = inhibition, hits mostly inhibitors; G9a H3K9 monomethylation, AlphaScreen, 2 h; further: on the % scale 0 is the no-effect control and ±100 the full control effect; nearly all actives have a fitted effect of over 75% in size
#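 G9a (20 nM) preincubated 15 min RT with compounds, then 500 nM biotinylated H3K9 peptide and 20 uM SAM added; 2 h RT reaction. Monomethyl-H3K9 product detected by AlphaScreen with anti-H3K9me1 antibody, streptavidin donor and anti-rabbit IgG acceptor beads.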
# Starred values were filed as active, the others as inactive; ? = inconclusive; / = no result shown; [ ] = another dose, or the depositor's remark. Most compounds without a hit are left out; they make up all but 10% or so of the library. The call rests on the fitted dose curve; in most records, active means well fitted curve in the direction sought with a large enough effect; inconclusive means small, poorly fitted or top-dose-only effect, or another doubt; inactive means no such curve, though single readings can be large; an effect the other way counts as inactive or inconclusive. Potency means the concentration at half of the fitted maximal effect.
SMILES,BAZ2B block,HP1b chromo inh,GLS inh,JMJD2A Tudor inh,G9a inh
CCOCCCNC(=O)c1ccc(CN2CCc3ccccc3C2)cc1,/,/,10%,/,/
COc1cc(/C=C2\SC(=S)N(NS(=O)(=O)c3ccc(C)cc3)C2=O)ccc1O,?,?,63%,-1%[11.4 µM],25µM*
CCCN1CCc2c(sc(NC(=O)CCS(=O)(=O)c3ccccc3)c2C(=O)OC)C1,-19%,25%,3%,-15%,40µM*
O=C(N/N=C/c1ccc(N2CCCCC2)o1)C(O)(c1ccccc1)c1ccccc1,-28%,/,/,/,13µM*
O=C(O)C[C@H]1c2cc(C(F)(F)F)ccc2S(=O)(=O)N1C1CCCCC1,/,37%,16%,-9%,/
CC(C)c1ccc(Nc2ncnc3c2c(-c2ccccc2)cn3-c2ccccc2)cc1,1%,56%,-5%,-12%,-5%[59 µM]
O=C(CN1CCN(c2ccccn2)CC1)N1c2ccccc2CCc2ccccc21,32µM*,18µM*,3%,3.2µM*,8.9µM*
C/C(=N\NS(=O)(=O)c1cccc([N+](=O)[O-])c1)c1cccnc1,-22%,20%,-4%,8%,32µM*
Cc1ccc(NC(=S)Nn2cnnc2)c(C)c1,?,/,/,/,10µM*
COc1cccc(-c2sc3ccc(OC)cc3c2-c2ccc(O)cc2)c1,0%,23%,15%,-28%,8%[0.501 µM]
Cc1ccc(C)c(NC(=O)C2CCCC2)c1,/,28%,2%,-12%,/
O=C(CSc1ccc(-c2ccccn2)nn1)NC1CCCC1,3.2µM*,15%,8%,3.2µM*,-24%
Cn1c(=O)c2c(nc(CN3CCN(C(=O)c4ccco4)CC3)n2Cc2ccc(F)cc2)n(C)c1=O,3%,4%,3%,-3%,?
COc1ccc(OC)c(NC(=O)C2CCCN2C(=O)OCc2ccccc2)c1 (stereo unspecified),9%,18%,3%,-5%,5%[59 µM]
CCOC(=O)CSC1=NC(=O)/C(=C/c2ccc(Br)cc2)S1,-9%,5%,0%,?,40µM*
COc1ccc(CCNC(=O)c2ccc3c(c2)CCN3S(=O)(=O)c2ccc(C)cc2)cc1,-4%,18%,-2%,-14%,-31%[59 µM]
O=C(c1cccc(C(=O)N2CCN(c3ccccc3F)CC2)c1)N1CCN(c2ccccc2F)CC1,-26%,14%,4%,-12%,-38%[12.7 µM]
O=C(CNC(=O)c1ccccc1C(=O)O)c1ccccc1,-7%,36%,-13%,-29%,20µM*
CCOc1c(OC(C)=O)ccc(/C=C2\N=C(SCC)SC2=O)c1[N+](=O)[O-],45µM*,14µM*,47%,79µM*,/
OCC1CCCCN1CCNCc1cn[nH]c1-c1cccc2ccccc12 (stereo unspecified),-14%,30%,-4%,-23%,-50%
C=CCN(CC=C)CCOc1ccccc1,56µM*,-18%,1%,3.5µM*,13µM*
COCC1CCN(Cc2c(C(=O)N3CCc4ccccc4C3)nc3ccc(Cl)cn23)C1 (stereo unspecified),-34%,25%,4%,-27%,40µM*
Cc1nc(C)c(-c2csc(NCc3ccccc3)n2)s1,50µM*,?,1%,?,50µM*
Cc1ccc(C)c2c1cc(C)c1nnc(SCC(=O)c3cccs3)n12,1%,23%,7%,?,13µM*
CCOc1ccccc1C(=O)N(Cc1cc(OC)c(OC)c(OC)c1)C1CCS(=O)(=O)C1 (stereo unspecified),2%,15%,1%,-17%,12%[59 µM]
SMILES,BAZ2B block,HP1b chromo inh,GLS inh,JMJD2A Tudor inh,G9a inh
CCN(CC)C(=O)c1c[nH]c2ccc(S(=O)(=O)Nc3cc(C)cc(C)c3)cc2c1=O,7%,54%,0%,?,6%[59 µM]
COc1ccccc1CNC(=O)c1cccc(N(C)C)c1,-36%,8%,28%,-29%,8.9µM*
CC1=NN(c2cccc(F)c2)C(=O)/C1=C/c1ccc(N(C)C)cc1,-26%,-2%,3%,-17%,-16%
O=c1[nH]c2ccc(NS(=O)(=O)c3ccc(F)c(Cl)c3)cc2[nH]1,-3%,-3%,-12%,?,?
CCN1CCN(CC(=O)Nc2cc(S(=O)(=O)N3CCCCC3)ccc2Cl)CC1,/,?,0%,22µM*,/
COC(=O)c1c(C)[nH]c(C(=O)COC(=O)CCc2ccc(OC)c(OC)c2)c1C,/,/,11%,/,/
CC(C)Oc1ccc(C(=O)N/N=C/c2ccc(-c3ccc(S(=O)(=O)Nc4ncccn4)cc3)o2)cc1,?,-6%,-20%,?,50µM*
CC(NO)C(C)(C)NO (stereo unspecified),-28%,?,26%,40µM*,?
O=C(c1ccccc1)N1CCN(C(=O)c2nn3c(C(F)(F)F)cc(-c4ccccc4)nc3c2Br)CC1,3%,12%,-4%,-12%,10%
CC(C)[C@H](/C=C/C[Si](C)(C)C)[C@H](C)C(O)/C=C/CCCOC(=O)C(C)(C)C (stereo partly specified),/,37%,/,-4%,/
CCOC(=O)c1cc(S(=O)(=O)N2CCN(c3ccccc3F)CC2)[nH]n1,?,11%[57 µM],0%,-30%,16µM*
CCn1cc(C(=O)N2CCN(c3ccccc3)CC2)c(=O)c2cc(S(=O)(=O)N3CCC(C)CC3)ccc21,/,-16%,5%,?,?
O=c1c2ccccc2[nH]c(=S)n1CCCN1CCN(c2ccccc2)CC1,-3%,-5%[57 µM],-8%,-18%,-22%
COc1cccc(-c2coc3cc4oc(=O)c(CCC(=O)O)c(C)c4cc23)c1,4%,12%,13µM*,-8%,-31%
CC(C)CN1CCC2(CC1)CCN(S(=O)(=O)c1ccccc1)CC2,/,/,/,/,-22%[12.7 µM]
O=C(C1CCC1)N1CCN(S(=O)(=O)c2ccc(F)cc2)CC1,79µM*,24%,1%,-10%,-4%[0.501 µM]
FC(F)(F)c1ccccc1NC(=S)N/N=C1\CC2CC=CC12 (stereo unspecified),71µM*,?,0%,-37%,18µM*

# Screening data from PubChem BioAssay.
